Max response, negative = inhibition and Potency data for 87 molecules are collected here from PubChem BioAssay AID720504 (National Center for Advancing Translational Sciences (NCATS), 2013).

Screen size: about 360,000 compounds; about 10,000 (2.8%) were called active. Roughly 4% stayed inconclusive and do not appear here. The call rests on the fitted dose curve; in most records, active means well fitted inhibition curve with a large enough effect; inconclusive means small, poorly fitted or top-dose-only effect; inactive means flat fitted curve, though single readings scatter. What follows is part of a selection rich in actives, with near analogues and random picks from the rest.
On the % scale 0 is the no-effect control and ±100 the full control effect; potency means the concentration at half of the fitted maximal effect.

The target of the experiment is Serine/threonine-protein kinase PLK1 (Homo sapiens) (UniProt P53350). Kind of experiment: qHTS for Inhibitors of PLK1-PDB (polo-like kinase 1 - polo-box domain): Primary Screen. Further: nearly all actives have a fitted effect of over 65% in size. On Max response, negative = inhibition: series mostly up to about 57 µM. Conditions: Plk1 PBD binding of FITC phosphopeptide, fluorescence polarization. (In general: Quantitative high-throughput screening tests each substance at several concentrations.)
Chain of Serine/threonine-protein kinase PLK1 (Homo sapiens) (P53350 whole entry, looked up, the tested form may be a part): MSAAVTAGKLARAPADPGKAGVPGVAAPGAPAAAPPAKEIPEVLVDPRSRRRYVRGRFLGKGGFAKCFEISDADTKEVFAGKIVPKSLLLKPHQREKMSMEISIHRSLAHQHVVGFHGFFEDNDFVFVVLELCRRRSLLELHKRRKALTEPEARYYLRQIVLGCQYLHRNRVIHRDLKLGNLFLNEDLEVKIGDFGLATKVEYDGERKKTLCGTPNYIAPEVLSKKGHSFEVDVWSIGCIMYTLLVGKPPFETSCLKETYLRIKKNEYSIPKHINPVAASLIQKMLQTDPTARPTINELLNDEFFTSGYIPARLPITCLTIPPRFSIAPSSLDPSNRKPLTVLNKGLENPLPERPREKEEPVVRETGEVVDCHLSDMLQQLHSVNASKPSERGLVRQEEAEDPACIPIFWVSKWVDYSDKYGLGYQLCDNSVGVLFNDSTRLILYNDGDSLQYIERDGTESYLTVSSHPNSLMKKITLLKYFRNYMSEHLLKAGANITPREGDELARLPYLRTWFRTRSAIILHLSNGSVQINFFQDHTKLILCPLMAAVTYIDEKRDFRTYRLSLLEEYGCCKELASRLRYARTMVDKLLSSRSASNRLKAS
As for `O=S1(=O)C[C@@H](N2CCN(CCO)CC2)[C@H](COCc2ccccc2)N1`, the max response, negative = inhibition was -14.5% (inactive).
As for `CC1COc2ccccc2N1C(=O)c1ccc(F)cc1` (configuration not stated), the max response, negative = inhibition was -6.97% (inactive).
In the case of `COc1ccc(CNC(=O)C(C)n2nc(C)c3c(C)n(-c4ccccc4)nc3c2=O)c(OC)c1` (configuration not stated), the Potency was 26.7 µM (active).
Take `COc1ccc(-c2coc3c(C(=O)NC(C)C)cccc23)c(C)c1`: the max response, negative = inhibition is -1.63% (inactive).
`CCOC(=O)C(Sc1ncc(C#N)c(N)n1)C(C)C` (configuration not stated): the Potency was 11.9 µM (active).
In the case of `CC(C)(O)C#Cc1ccc(CNC[C@H]2O[C@@H](n3cnc4c(=O)[nH]c(N)nc43)[C@H](O)[C@@H]2O)s1`, the max response, negative = inhibition is 0.0305% (inactive).
Same read-out and setting: under `Cc1ccc2c(c1)C(c1ccccc1)N(C(=O)c1ccc(F)cc1)CC(=O)N2` (configuration not stated) stands -0.372% (inactive); under `Brc1ccc2nc(-c3ccccc3)c(Cc3ccccc3)n2c1`, -6.3% (inactive).
In the case of `COC(=O)c1ccc(NC(=O)C23CC4CC(C2)CC(n2cnc(Cl)n2)(C4)C3)cc1`, the Potency was 23.8 µM (active).
As for `CCn1c(SC)nc(O)c(C(c2ccc(OC)c(O)c2)c2c(O)nc(SC)n(CC)c2=O)c1=O`, the Potency was 16.8 µM (active).
As to `CCCCNC(=O)C[C@@H]1C[C@@]2(C(=O)OC)CC(C)(C)CC=C2N(Cc2ccco2)C1=O`, the max response, negative = inhibition is 0.813% (inactive).
With `NS(=O)(=O)c1ccc(CCNC(=O)CN2C(=O)c3ccccc3S2(=O)=O)cc1`, the max response, negative = inhibition was -4.84% (inactive).
On to `CCCCCNC(=O)C1C(=O)Nc2ccccc2C(=O)N1C(C)(C)C` (configuration not stated), for which the max response, negative = inhibition is -13.8% (inactive).
Same read-out and setting: with `CCOc1ccc(OCC)c(NC(=O)CCS(=O)(=O)c2ccc(C)cc2)c1` the figure was -5.07% (inactive).
The same measure, in the same setting: under `CCOC(=O)C1(C)CCCN(C(=O)c2cccc(Cl)c2)C1` (configuration not stated) stands -9.97% (inactive); under `CCOC(=O)[C@]12CCC=C1N(Cc1cccc3ccccc13)C(=O)[C@H](CC(=O)NCc1cccc(C(F)(F)F)c1)C2`, -6.42% (inactive).
Regarding `C[C@@H]1CN([C@@H](C)CO)C(=O)c2c(c3ccccc3n2C)-c2ccccc2CO[C@H]1CN(C)C(=O)C1CC1`, the max response, negative = inhibition was -5.93% (inactive).
The same measure, in the same setting: with `O=C(NC(c1ccc(Cl)cc1)c1cnccn1)C1CCN(Cc2ccc(Cl)cc2)CC1` (configuration not stated) the figure was 2.32% (inactive).
In the case of `O=C(O)C1CCCN1c1nc(Cl)ccc1[N+](=O)[O-]` (configuration not stated), the max response, negative = inhibition was -5.29% (inactive).
`O=C(Nc1ccccc1)C1CCN(C(=O)c2ccc(Br)cc2)CC1`: the max response, negative = inhibition is 1.93% (inactive).
Turning to `O=C(C[C@H]1CC[C@H]2[C@@H](COC[C@H](O)CN2C(=O)c2ccccn2)O1)N1CCN(c2ccccc2)CC1`, the max response, negative = inhibition is -2.29% (inactive).
In the case of `O=C1CCNCCN1[C@H](CO)Cc1ccccc1`, the max response, negative = inhibition is -3.76% (inactive).
On to `O[C@H]1C[C@H](c2ccc(Cl)cc2)N(Cc2cccs2)C[C@@H]1n1cc(C2CC2)nn1`, for which the max response, negative = inhibition was -4.6% (inactive).
With `COc1cccc2sc(N(CCCN(C)C)C(=O)CCS(=O)(=O)c3ccccc3)nc12`, the Potency is 10.6 µM (active).
Regarding `CCCc1ccc(C(O)c2ncc(-c3cccc(OC)c3)[nH]2)cc1` (configuration not stated), the max response, negative = inhibition was -2.5% (inactive).
Same read-out and setting: with `COCCCn1c(C(=O)NC2CCCCC2)cc2c(=O)n3cccc(C)c3nc21` the figure was -6.64% (inactive); with `CC(=O)c1ccccc1NC(=O)COC(=O)C1COc2ccccc2O1` (configuration not stated), 4.38% (inactive).
Still for that read-out and setting: with `O=C(c1cccs1)N1C[C@H](n2cc(C3CC3)nn2)[C@@H](O)C[C@@H]1c1ccccc1` the figure was 0.263% (inactive).
With `O=C(c1ccc(Cl)c(Cl)c1)N1CCCC1`, the max response, negative = inhibition was -20.7% (inactive).
On to `Cc1ccc(S(=O)(=O)NCCSc2ccccc2)cc1[N+](=O)[O-]`, for which the max response, negative = inhibition was 1.72% (inactive).
With `CCCCc1c(-c2ccc(Cl)cc2)ncn1CCc1ccccc1OC`, the max response, negative = inhibition is 5.05% (inactive).
Still for that read-out and setting: under `CCCCOCCCNC(=O)C[C@@H]1C[C@@]2(C(=O)OCC)CCCC=C2N(CCC2=CCCCC2)C1=O` stands 4% (inactive); under `Cc1cnc(C(=O)N2CCCC(C(=O)c3ccc(C(F)(F)F)cc3)C2)cn1` (configuration not stated), 6.24% (inactive).
On the same count and under the same terms, under `COc1ccc(OC)c(NC(=O)c2cc(-c3cc(F)ccc3OCC3CCCO3)n[nH]2)c1` (configuration not stated) stands 1.76% (inactive); under `COc1ccc(NC(=O)ON=C2c3ccccc3-c3ccccc32)cc1`, -8.43% (inactive); under `COc1ccc(CC(N)c2csc(NC(=O)NC(c3ccccc3)c3ccccc3)n2)cc1` (configuration not stated), -3.78% (inactive).
As to `CC1Cc2ccccc2N1C(=O)CSc1nnc(C2CC2)n1C` (configuration not stated), the Potency is 21.2 µM (active).
As to `CCOC(=O)C(=Cc1ccccc1)C(=O)c1ccccc1`, the max response, negative = inhibition was -10.7% (inactive).
On the same count and under the same terms, under `CCNC(=O)C1(C)CCN(Cc2ccc(C(=O)OCC)o2)C1` (configuration not stated) stands 3.81% (inactive).
On to `COc1ccc(C2CC(c3cccs3)=NN2C(=O)CSc2nncs2)cc1OC` (configuration not stated), for which the max response, negative = inhibition is -11.3% (inactive).
For `CC(=O)O[C@H]1c2ccccc2-c2ccccc2[C@@H]1OC(C)=O`, the max response, negative = inhibition is 1.29% (inactive).
Same read-out and setting: under `Cc1ccn(CC(=O)NC2CCCN(Cc3ccccc3F)C2)n1` (configuration not stated) stands -1.67% (inactive).
`CCO/C=C1\C(=O)N(c2ccc(OCC)cc2)C(=O)c2ccccc21`: the Potency is 13.4 µM (active).
As for `C[C@@H]1CN([C@H](C)CO)S(=O)(=O)c2ccc(C#CC3CCCCC3)cc2O[C@H]1CN(C)C(=O)Cc1ccncc1`, the max response, negative = inhibition was 8.88% (inactive).
Same read-out and setting: under `CC(C)c1cc(Cn2c3ccccc3c(=O)n2C(C)Cn2cc(C3CC3)nn2)on1` (configuration not stated) stands -4.91% (inactive).
In the case of `Cn1c(NCc2cccnc2)nc2cc(-c3ccc(F)cc3)sc2c1=O`, the max response, negative = inhibition is -3.07% (inactive).
Same read-out and setting: under `CCCSc1nc2c(c(=O)n(C)c(=O)n2C)n1Cc1ccc(C)cc1` stands -10.2% (inactive).
As for `CCc1c(C)[nH]c(=S)c(C#N)c1C`, the Potency is 29.9 µM (active).
For the molecule `Cc1ccc(C(=O)N2CCCC2)c(F)c1F`, the Potency was 21.2 µM (active).
For the molecule `CCc1ccc([C@@H]2CC(=O)[C@@H]3CN(S(=O)(=O)c4ccc(C)cc4)[C@H](c4ccc(Cl)cc4)C[C@@H]3N2S(=O)(=O)c2ccc(C)cc2)cc1`, the max response, negative = inhibition was 3.16% (inactive).
`CCN(CCN(C)C)C(=O)c1ccc2nc(C)c(N(C)C(=O)CCc3ccccc3)n2c1`: the max response, negative = inhibition is 2.39% (inactive).
On to `C[C@H]1COc2cc(N3CCSCC3)ccc2S(=O)(=O)N1`, for which the max response, negative = inhibition is -1.34% (inactive).
Regarding `O=[N+]([O-])c1ccc(CN2CC(N3CCC(c4ccccc4)CC3)CS2(=O)=O)cc1` (configuration not stated), the max response, negative = inhibition was -13.3% (inactive).
For `CCN1/C(=C/C(=S)Nc2ccccc2)Sc2ccccc21`, the Potency was 21.2 µM (active).
As to `CCn1c(=S)sc2c(=O)n(CC(=O)Nc3cccc(Br)c3)c(C)nc21`, the max response, negative = inhibition was 5.75% (inactive).
As to `CCCCc1ccc(S(=O)(=O)NC(=O)C2(C)CCN2C(=O)c2ccccc2)cc1` (configuration not stated), the max response, negative = inhibition was -13.3% (inactive).
`Nc1ccc(C(=O)Nc2ccccc2N)cc1`: the max response, negative = inhibition was -11.6% (inactive).
As for `COc1ccc(-c2nn(-c3ccccc3)cc2/C=C2/SC(=S)N(CCCC(=O)O)C2=O)c(C)c1`, the Potency is 29.9 µM (active).
Regarding `C[C@H](CO)N1C[C@H](C)[C@@H](CN(C)C(=O)Nc2ccc3c(c2)OCO3)Oc2c(cccc2N(C)C)C1=O`, the max response, negative = inhibition was -11.3% (inactive).
Still for that read-out and setting: under `COc1cc(C)c(S(=O)(=O)N2CCOCC2)c(C)c1C` stands -14.4% (inactive).
Same read-out and setting: with `Nc1ccc2nn(-c3ccc(Cl)cc3)nc2c1` the figure was -7.93% (inactive).
With `COC(=O)C[C@@H]1C=C[C@@H](NC(=O)c2cccnc2)[C@@H](CO)O1`, the max response, negative = inhibition is -16.8% (inactive).
The same measure, in the same setting: with `CS(=O)(=O)c1ccc2c(c1)SC1=NC(=O)/C(=C/c3ccco3)C(=N)N12` the figure was -3.25% (inactive).
Consider `COc1ccc(Nc2nc(-c3cccnc3)nc3ccccc23)cn1`, for which the Potency is 21.2 µM (active).
As to `CC1=C(C(=O)N2CCOCC2)CC(CC(=O)NCCCN(C)C)C(=O)N1Cc1ccc(C(C)(C)C)cc1` (configuration not stated), the max response, negative = inhibition is -2.35% (inactive).
Turning to `Cc1ccnc(NS(=O)(=O)c2ccc(NC(=O)c3ccc(S(=O)(=O)N4CCOCC4)cc3)cc2)n1`, the max response, negative = inhibition was -5.87% (inactive).
Same read-out and setting: under `COc1ccccc1CNC(=O)c1ccc(CS(=O)(=O)c2ccccc2)o1` stands -4.65% (inactive); under `COC(=O)c1ccc2nc(-c3ccc(OC)c(OC)c3)c(Cc3ccccc3)n2c1`, -13.8% (inactive).
Still for that read-out and setting: under `CCc1nc2ccc(C(=O)N3CCC(O)(Cc4ccccc4)CC3)cn2c1N(C)C(=O)Cc1ccccc1` stands -2.01% (inactive).
In the case of `CCOc1ccc(-c2cc(C(=O)N/N=C/c3ccc(O)cc3)c3ccccc3n2)cc1`, the max response, negative = inhibition is 1.12% (inactive).
On to `Cc1ccc(NC(=O)Cc2nnc(SCC(=O)Nc3nncs3)n2C)cc1`, for which the max response, negative = inhibition was -3.59% (inactive).
For `C[C@@H]1CN([C@H](C)CO)S(=O)(=O)c2ccc(C#C[C@@H](C)O)cc2O[C@@H]1CN(C)Cc1ccc(-c2ccccc2)cc1`, the max response, negative = inhibition was -3.99% (inactive).
In the case of `CC(C)Sc1ncnc2c1cnn2-c1ccccc1`, the max response, negative = inhibition is 2.81% (inactive).
Still for that read-out and setting: with `CCC(C(=O)NCc1ccccc1)n1c(Cc2cc(F)cc(F)c2)nc2ccccc21` (configuration not stated) the figure was 2.43% (inactive).
With `Cc1ccc(C(O)c2ncc(-c3ccccc3F)[nH]2)cc1F` (configuration not stated), the max response, negative = inhibition is -7.55% (inactive).
Same read-out and setting: with `CC(C)C[C@H]1CN([C@@H](Cc2ccccc2)CN2CCC[C@@H]2CN2C(=O)C(=O)NC[C@@H]2Cc2ccc(O)cc2)C(=O)C(=O)N1CCc1ccccc1` the figure was 0.344% (inactive); with `O=C(NCc1cccnc1)c1ccc2nc([C@@H]3O[C@H](CO)[C@H](O)[C@H](O)[C@H]3O)[nH]c2c1`, -4.09% (inactive).
Regarding `Cc1csc(=O)n1CCC(=O)OCC(=O)Nc1ccc(N2CCOCC2)cc1`, the max response, negative = inhibition is 1% (inactive).
Turning to `COc1cccc(Nc2nnc(SCC(=O)N3CC(=O)Nc4ccccc43)s2)c1`, the Potency was 26.7 µM (active).
For `CC(C)(C)CC(=O)Nc1nc(C(N)Cc2ccc(C(F)(F)F)cc2)cs1` (configuration not stated), the max response, negative = inhibition was -8.43% (inactive).
`CCNC(=S)Nc1ccc2c(c1)c(=O)n(C)n2Cc1ccc(Cl)cc1`: the Potency was 21.2 µM (active).
For `O=C1NC[C@H](Cc2ccc(O)cc2)N(C[C@@H]2CCCN2C[C@H](Cc2ccccc2)N2C[C@H](Cc3ccccc3)N(CC3CCCCC3)C(=O)C2=O)C1=O`, the max response, negative = inhibition was -9.78% (inactive).
The same measure, in the same setting: with `CN(C)c1ccnc(Nc2ccc(F)cc2)c1C#N` the figure was -0.535% (inactive).
`CCOC(=O)N1CCN(CC(=O)c2c(C)[nH]c3ccccc23)CC1`: the Potency is 3.77 µM (active).
Take `O=C(NC1CCN(C(=S)NCc2ccco2)CC1)c1ccc(F)cc1`: the Potency is 23.8 µM (active).
As to `S=C(c1ccc(-c2ccccc2)o1)N1CCCCC1`, the Potency was 9.47 µM (active).
As to `N#Cc1ccc(-c2ccc3nccn3c2)cc1`, the max response, negative = inhibition is -5.23% (inactive).
